{"source": "PubChem BioAssay", "note": "Values joined by “and” are separate entries in the source; they are usually repeats but may differ in a detail not shown here. Equal values may be shown once.", "data": [{"assay": "mitochondrial membrane potential change in A549 cells, profiling panel, cell-based, JC-1 fluorescence, basal, 24 h, 100 nL (AID 1138);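 also: A549 lung adenocarcinoma cells under basal conditions with no added stimulus; test concentration not given here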", "settings": "higher = more signal", "values": [{"smiles": "C=CCN(CCCC)C(=O)C(c1cccs1)N(CCOCCO)C(=O)/C=C\\C(=O)O", "note": "(stereo not drawn)", "z-score": "0.0562 and 0.567"}, {"smiles": "CC(C)[Si]1(C(C)C)OCc2cc(CCCc3cc4c(c(CCc5ccccc5)n3)[Si](C(C)C)(C(C)C)OC4)nc(CCc3ccccc3)c21", "z-score": "0.627 and 0.00206"}, {"smiles": "O=C1[C@H]2[C@H]3[C@H](O)[C@H](O)CC(=NOCc4ccccc4)[C@H]3CC[C@H]2C(=O)N1Cc1ccccc1", "z-score": -0.901}, {"smiles": "C=CCN(C(=O)C1N(CCOCCO)C(=O)C2C(C(=O)O)C3C=CC21O3)c1ccc(OC)cc1", "note": "(stereo not drawn)", "z-score": "0.154 and 0.454"}, {"smiles": "C=CCN(CCCCC)C(=O)C(c1cccs1)N(C(=O)/C=C\\C(=O)O)c1c(Cl)cccc1CO", "note": "(stereo not drawn)", "z-score": "-0.634 and 0.534"}, {"smiles": "C=C[C@@H](OC)[C@H](O)c1ccc(OCCO)cc1", "z-score": "0.27 and -0.142"}, {"smiles": "CC(=O)OC[C@H]1O[C@H](C#CC(C)(C)C)C=C[C@@H]1OC(C)=O", "z-score": 0.707}, {"smiles": "C[N+](C)(C)CCCCCCNC(=O)[C@H]1C[C@H]2C(=O)N[C@@H](CCCC[N+](C)(C)C)C(=O)N2[C@H]1c1ccc(O)cc1", "z-score": "-1.08 and -0.207"}, {"smiles": "COc1ccc(-c2ccc3c(n2)CCCN3CC(O)CN2CCCc3nc(-c4ccc(Br)cc4)ccc32)cc1", "note": "(stereo not drawn)", "z-score": "1.45 and 0.555"}, {"smiles": "CC(CO)N1C(=O)[C@@H]2C3C(=O)OCCC=C[C@H]3OC23C=CCN(Cn2nnc4ccccc42)C(=O)[C@@H]13", "note": "(stereo partly drawn)", "z-score": "-0.469 and -0.766"}, {"smiles": "C[C@@]1([C@@H](NC(=O)Cc2ccccc2)c2ccc(-c3ccccc3)cc2)C[C@H]1C1CCCCC1", "z-score": "-0.788 and 0.267 and 0.196"}, {"smiles": "C=CCN(CCCC)C(=O)C(c1cccs1)N(C(=O)/C=C\\C(=O)O)c1c(Cl)cccc1CO", "note": "(stereo not drawn)", "z-score": "-0.107 and -0.132"}, {"smiles": "C=C[C@@H](C)[C@@H](O)c1ccc(OCCO)cc1", "z-score": "-0.0607 and 0.803"}]}]}
